CSC inhib – blocks cancer stem cells; cancer stem cell-like cells viability, luminescence; 1.1% of 300,000 active; inhibition, % at 7.5 µM; in the data active means inhibition above about 75%; tested in HMLE shEcad cells
aSyn UTR inh – 5' untranslated region of α-synuclein, MLPCN primary screen. AID 1813. alpha-synuclein 5'UTR reporter, inhibitor activity. 0.82% of 300,000 active. inhibition, % (tested at 7.5 µM); in the data active means inhibition above about 60%;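 further: H4 neuroglioblastoma cells stably carrying SNCA 5'UTR luciferase fusion; 0% = DMSO wells and 100% = positive control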
A1 inh – inhibitors of the anti-apoptotic protein A1, read as caspase activation. 0.066% of 330,000 active. AID 2462. caspase activation, % (concentration not given with the values). MEF A1-2A-BIM cells, Caspase-Glo 3/7 luminescence, 3 h; percent of clofoctol response, vehicle zero;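 active means over half of replicate activation scores above 10%, or exactly half above 10 with the replicate mean above 10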
Beta cell apopt – blocks beta cell apoptosis; INS-1E cytokine-induced death, ATP luminescence, 48 h; percent of positive-control rescue, neutral wells zero; protection from apoptosis, % (concentration not given with the values); 0.8% of 300,000 active;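 active means Every replicate reaches about 75%, or at least half do and their mean reaches it too, limit read from the data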;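 further: 0% = cytokine-treated negative control wells and 100% = positive control rescue; higher means more ATP so stronger rescue from cytokine killing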
Mdm2-MdmX inh – inhibitors of human Mdm2/MdmX interaction; O15151+Q00987; SaOS-2 split-luciferase Mdm2/MdmX complementation, luminescence; inhibition, % at 8 µM; 3% of 330,000 active; AID 485346;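 active means inhibition of at least 50% at 8 µM in the primary screen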
Target sequence (O15151 whole entry, looked up): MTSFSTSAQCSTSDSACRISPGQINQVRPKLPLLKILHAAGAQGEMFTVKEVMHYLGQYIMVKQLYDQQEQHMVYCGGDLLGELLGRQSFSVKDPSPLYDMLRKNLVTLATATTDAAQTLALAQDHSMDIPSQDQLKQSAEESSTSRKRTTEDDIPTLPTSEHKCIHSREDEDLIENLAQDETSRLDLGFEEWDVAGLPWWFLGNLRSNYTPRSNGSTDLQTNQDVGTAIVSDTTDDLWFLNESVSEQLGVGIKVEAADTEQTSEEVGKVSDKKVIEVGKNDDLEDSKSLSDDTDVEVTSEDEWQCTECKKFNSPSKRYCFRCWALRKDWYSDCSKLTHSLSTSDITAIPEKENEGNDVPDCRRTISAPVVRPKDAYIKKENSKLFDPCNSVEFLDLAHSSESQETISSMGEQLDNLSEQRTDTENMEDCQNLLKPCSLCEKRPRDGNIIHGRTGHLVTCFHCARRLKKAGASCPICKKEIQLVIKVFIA
Target sequence (Q00987 whole entry, looked up): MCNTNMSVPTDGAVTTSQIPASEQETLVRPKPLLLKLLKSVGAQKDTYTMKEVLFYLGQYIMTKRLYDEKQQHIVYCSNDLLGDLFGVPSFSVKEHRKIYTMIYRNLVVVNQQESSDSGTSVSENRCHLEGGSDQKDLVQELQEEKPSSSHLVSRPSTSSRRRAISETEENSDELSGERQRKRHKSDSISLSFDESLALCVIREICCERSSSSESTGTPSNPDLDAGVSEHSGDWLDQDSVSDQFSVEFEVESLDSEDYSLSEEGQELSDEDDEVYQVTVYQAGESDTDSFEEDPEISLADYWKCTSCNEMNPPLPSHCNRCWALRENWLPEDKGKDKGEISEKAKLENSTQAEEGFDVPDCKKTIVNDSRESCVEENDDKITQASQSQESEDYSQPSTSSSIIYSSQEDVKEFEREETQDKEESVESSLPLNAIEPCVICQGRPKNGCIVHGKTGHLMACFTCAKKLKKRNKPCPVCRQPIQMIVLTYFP
Mdm2-MdmX conf – human Mdm2/MdmX binding inhibition, confirmed; shares compounds with Mdm2-MdmX inh; luminescent assay; 55% of 10,000 active; AID 489028; inhibition, % at 8 µM; in the data active means inhibition above about 40%
FLuc counter – full-length luciferase inhibition in Mdm2/MdmX counter-screen. shares compounds with Mdm2-MdmX inh. SaOS-2 full-length luciferase counterscreen, luminescence. inhibition, % at 8 µM. 77% of 6,200 active. AID 504607;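 active means mean inhibition at 8 µM reaching about 37%, which flags the compound as non-specific, limit read from the data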;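 further: p53-null SaOS-2 cells with luciferase driven by a doxycycline-inducible promoter; compound on cells about two nights before reading with doxycycline added after day one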
Active calls of the source: *. Hits are enriched below; roughly 4.1% of the tested compounds scored in any of these assays.

`Cc1ccc2nc(/C(C#N)=C/c3cn[nH]c3-c3ccc(F)cc3)[nH]c2c1` gave CSC inhib 41.2, aSyn UTR inh -174.6, A1 inh -2.8, Beta cell apopt 7.0, Mdm2-MdmX inh 65.6*, Mdm2-MdmX conf 57.1* and FLuc counter 47.8*.
Cc1ccccc1C(=O)Nc1ccc(S(=O)(=O)N2CCOCC2)cc1 was read as CSC inhib 1.9, aSyn UTR inh -12.0, A1 inh 0.1, Beta cell apopt 1.7 and Mdm2-MdmX inh -17.9.
Screening COc1cccc2c1C(=O)c1c(O)c3c(c(O)c1C2=O)C[C@@](O)(C(=O)CO)C[C@@H]3O[C@H]1C[C@H](N)[C@@H](O)[C@H](C)O1 returned CSC inhib 51.0, aSyn UTR inh 109.3*, A1 inh 0.6, Beta cell apopt 39.1, Mdm2-MdmX inh 94.2*, Mdm2-MdmX conf 99.5* and FLuc counter 4.0.
C=CCn1c(O)c(C2=c3ccccc3=NC2=O)sc1=Nc1ccc(O)cc1 was read as CSC inhib 94.9*, aSyn UTR inh -3.8, A1 inh -0.4, Beta cell apopt 0.2, Mdm2-MdmX inh 78.2* and Mdm2-MdmX conf 0.8.
Oc1ccc(CN2CCc3ccccc3C2)c2cccnc12 was read as CSC inhib 60.5, aSyn UTR inh 102.6*, A1 inh 1.3, Beta cell apopt 112.5*, Mdm2-MdmX inh 51.1*, Mdm2-MdmX conf 77.7* and FLuc counter 24.4.
For Cc1ccc(C(=O)NC(=C(Cl)Cl)S(=O)(=O)c2ccc(Cl)cc2)cc1 the results were CSC inhib -4.5, aSyn UTR inh -29.0, A1 inh -0.4, Beta cell apopt -6.7 and Mdm2-MdmX inh 35.4.
COc1cccc(/C=C/C(=O)OCC(=O)c2ccc(S(=O)(=O)N3CCCCC3)cc2)c1OC was read as CSC inhib -2.9, aSyn UTR inh -4.8, A1 inh 1.2, Beta cell apopt -6.0 and Mdm2-MdmX inh 12.9.
CNc1nc(N)c([N+](=O)[O-])c(Nc2cccc(Cl)c2)n1 was read as CSC inhib -14.9, aSyn UTR inh 13.3, A1 inh -0.3, Beta cell apopt -3.9 and Mdm2-MdmX inh 24.5.
Oc1[nH]c2ccc(Br)cc2c1N=Nc1ccc(F)cc1 was read as CSC inhib 12.5, aSyn UTR inh 20.6, A1 inh 1.7, Beta cell apopt -5.1 and Mdm2-MdmX inh 10.7.
COc1ccc(CNC(=O)C(=O)NCCC2CCCCN2S(=O)(=O)c2ccccc2)cc1 (centres undefined) was read as CSC inhib 9.3, aSyn UTR inh 21.5, A1 inh 0.5, Beta cell apopt 1.3 and Mdm2-MdmX inh 1.7.
Screening COc1ccc2nc(N/C(N)=N/C(=S)Nc3c(C)cccc3C)nc(C)c2c1 returned CSC inhib 18.3, aSyn UTR inh 33.0, A1 inh -0.4, Beta cell apopt 0.2, Mdm2-MdmX inh 57.1*, Mdm2-MdmX conf 41.1* and FLuc counter 67.8*.
For Nc1nc(CCl)nc(N(c2ccccc2)c2ccccc2)n1 the results were CSC inhib 2.9, aSyn UTR inh 7.6, A1 inh 0.4, Beta cell apopt 23.1, Mdm2-MdmX inh 93.9*, Mdm2-MdmX conf 94.7* and FLuc counter 38.2*.
For C=CCc1cccc(/C=N/NC(=O)CCCNc2ccc(C)cc2)c1O the results were CSC inhib 49.3, aSyn UTR inh -19.5, A1 inh 1.2 and Beta cell apopt -2.5.
For COc1ccc(-c2nc3ccccc3[nH]2)cc1 the results were aSyn UTR inh 26.2, A1 inh -8.3 and Mdm2-MdmX inh -66.6.
For CCN(CC)S(=O)(=O)c1cccc(C(=O)Nc2cc(C)on2)c1 the results were CSC inhib -8.8, aSyn UTR inh -21.6, A1 inh -3.4, Beta cell apopt -9.1 and Mdm2-MdmX inh -5.1.
O=C(Nc1ccncc1NC(=O)c1cccc([N+](=O)[O-])c1)c1cccc([N+](=O)[O-])c1 was read as CSC inhib -4.5, aSyn UTR inh -5.3, A1 inh 0.5, Beta cell apopt 2.3, Mdm2-MdmX inh 87.4*, Mdm2-MdmX conf 55.5* and FLuc counter 31.0.
For N=c1n(Cc2ccccc2)c2ccccc2n1Cc1ccccc1 the results were aSyn UTR inh 5.3, A1 inh 0.1, Beta cell apopt 12.8 and Mdm2-MdmX inh 44.2.
